Data as given in the supplement of paper PMC8728848.
This is one part of a sample in which the strongest signals are shown more often than they occur.

How the values were obtained:
Assay in all cases: glycan array binding signal (z-score within array); higher = stronger binding
Conditions in all cases: glycan notation: IUPAC condensed, linker removed
Glc(b1-4)Glc = biological target: Glc(b1-4)Glc
Method in brief: (§1)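 The binding signal is a Z-score computed within each array and averaged over linkers. Arrays of the same protein sequence at different concentrations or buffers were also averaged together. Data originate from 3228 arrays in the Consortium for Functional Glycomics database, kept only where the protein sequence was available.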

[1] = biological target: GlcNAc(a1-4)Gal(b1-4)GlcNAc(b1-3)Gal(b1-4)GlcNAc
Method in brief: as §1

[2] = biological target: GlcNAc(a1-4)Gal(b1-4)GlcNAc(b1-3)Gal(b1-4)GlcNAc(b1-3)Gal(b1-4)GlcNAc
Method in brief: as §1

[3] = biological target: GlcNAc(b1-3)Gal(b1-4)GlcNAc(b1-3)Gal(b1-4)GlcNAc(b1-2)Man(a1-3)[GlcNAc(b1-3)Gal(b1-4)GlcNAc(b1-3)Gal(b1-4)GlcNAc(b1-2)Man(a1-6)]Man(b1-4)GlcNAc(b1-4)[Fuc(a1-6)]GlcNAc
Method in brief: as §1

[4] = biological target: GlcNAc(b1-3)Gal(b1-4)GlcNAc(b1-3)Gal(b1-4)GlcNAc(b1-3)Gal(b1-4)GlcNAc(b1-3)Gal(b1-4)GlcNAc(b1-2)Man(a1-3)[GlcNAc(b1-3)Gal(b1-4)GlcNAc(b1-3)Gal(b1-4)GlcNAc(b1-3)Gal(b1-4)GlcNAc(b1-3)Gal(b1-4)GlcNAc(b1-2)Man(a1-6)]Man(b1-4)GlcNAc(b1-4)GlcNAc
Method in brief: as §1

GlcNAc(b1-3)Man = biological target: GlcNAc(b1-3)Man
Method in brief: as §1

[5] = biological target: GlcNAc(b1-6)Gal(b1-4)GlcNAc
Method in brief: as §1

Kdn(a2-3)Gal(b1-4)Glc = biological target: Kdn(a2-3)Gal(b1-4)Glc
Method in brief: as §1

Kdn(a2-3)Gal(b1-4)GlcNAc = biological target: Kdn(a2-3)Gal(b1-4)GlcNAc
Method in brief: as §1

[6] = biological target: Man(a1-3)[Man(a1-6)]Man(b1-4)GlcNAc(b1-4)GlcNAc
Method in brief: as §1

Man(b1-4)GlcNAc = biological target: Man(b1-4)GlcNAc
Method in brief: as §1

Neu5Ac(a2-3)Gal = biological target: Neu5Ac(a2-3)Gal
Method in brief: as §1

[7] = biological target: Neu5Ac(a2-3)Gal(b1-3)[Fuc(a1-4)]GlcNAc
Method in brief: as §1

[8] = biological target: Neu5Ac(a2-3)Gal(b1-3)[Fuc(a1-4)]GlcNAc(b1-3)Gal(b1-3)[Fuc(a1-4)]GlcNAc
Method in brief: as §1

[9] = biological target: Neu5Ac(a2-3)Gal(b1-3)[GlcNAc(b1-6)]GalNAc
Method in brief: as §1

[10] = biological target: Neu5Ac(a2-3)Gal(b1-4)GlcNAc
Method in brief: as §1

[11] = biological target: Neu5Ac(a2-3)Gal(b1-4)GlcNAc(b1-6)[Neu5Ac(a2-3)Gal(b1-3)]GalNAc
Method in brief: as §1

[12] = biological target: Neu5Ac(a2-6)Gal(b1-4)GlcNAc(b1-2)Man(a1-3)[Neu5Ac(a2-6)Gal(b1-4)GlcNAc(b1-2)Man(a1-6)]Man(b1-4)GlcNAc(b1-4)[Fuc(a1-6)]GlcNAc
Method in brief: as §1

[13] = biological target: Neu5Ac(a2-6)Gal(b1-4)GlcNAc(b1-2)Man(a1-6)[GlcNAc(b1-2)Man(a1-3)]Man(b1-4)GlcNAc(b1-4)GlcNAc
Method in brief: as §1

[14] = biological target: Neu5Ac(a2-6)Gal(b1-4)GlcNAc(b1-3)Gal(b1-4)GlcNAc(b1-2)Man(a1-3)[Neu5Ac(a2-6)Gal(b1-4)GlcNAc(b1-3)Gal(b1-4)GlcNAc(b1-2)Man(a1-6)]GalNAc
Method in brief: as §1

[15] = biological target: Neu5Ac(a2-6)Gal(b1-4)GlcNAc(b1-3)Gal(b1-4)GlcNAc(b1-6)[Gal(b1-3)]GalNAc
Method in brief: as §1

[16] = biological target: Neu5Ac(a2-8)Neu5Ac(a2-8)Neu5Ac
Method in brief: as §1

[17] = biological target: Neu5Ac9Ac(a2-3)Gal(b1-3)GlcNAc
Method in brief: as §1

[18] = biological target: Neu5Gc(a2-3)Gal(b1-4)GlcNAc
Method in brief: as §1

[19] = biological target: Neu5Gc(a2-6)Gal(b1-4)GlcNAc
Method in brief: as §1

B1: LICBM33A (Lactococcus lactis), Q9CE94 (protein)
chain: MKKLLTGLLVAAGLLSVSLLIKTDTVSAHGYVQSPPARGYQGQLDSQSLGWTAAFNIYGNVISNPQSLEAPKGFPECGPADGRIASANGGLGQIGDFVLDNQTSSRWKKTSISTGSNIFTWKYTAPHKTTKWHYYMTKTGWDQNAPLKHSELELIGTINHDGSPATNNLSHTINIPTDRSGYHIVLAVWDVADTSNAFYNVIDINVNNKNASSQVFGPFL
- glycan array binding signal (z-score) (Glc(b1-4)Glc): -0.321
- glycan array binding signal (z-score) [1]: -0.4
- glycan array binding signal (z-score) [2]: -0.457
- glycan array binding signal (z-score) [3]: -0.307
- glycan array binding signal (z-score) [4]: 4.98
- glycan array binding signal (z-score) (GlcNAc(b1-3)Man): 0.023
- glycan array binding signal (z-score) [5]: -0.043
- glycan array binding signal (z-score) (Kdn(a2-3)Gal(b1-4)Glc): 0.82
- glycan array binding signal (z-score) (Kdn(a2-3)Gal(b1-4)GlcNAc): -0.667
- glycan array binding signal (z-score) [6]: 0.527
- glycan array binding signal (z-score) (Man(b1-4)GlcNAc): -0.147
- glycan array binding signal (z-score) (Neu5Ac(a2-3)Gal): 0.406
- glycan array binding signal (z-score) [7]: 3.52
- glycan array binding signal (z-score) [8]: 3.37
- glycan array binding signal (z-score) [9]: 1.55
- glycan array binding signal (z-score) [10]: 0.435
- glycan array binding signal (z-score) [11]: -0.471
- glycan array binding signal (z-score) [12]: 4.31
- glycan array binding signal (z-score) [13]: 4.26
- glycan array binding signal (z-score) [14]: 4.82
- glycan array binding signal (z-score) [15]: -0.512
- glycan array binding signal (z-score) [16]: -0.117
- glycan array binding signal (z-score) [17]: 0.017
- glycan array binding signal (z-score) [18]: -0.141
- glycan array binding signal (z-score) [19]: -0.606
